PubChem BioAssay (NCATS)
Results filed as inconclusive are left out. Entries that show only a call come without a potency. The source made the active and inactive calls. Calls come from the whole dose curve; as a rule, active = well fitted curve in the direction sought with a large enough effect; inconclusive = small, poorly fitted or top-dose-only effect, or another doubt; inactive = no such curve, though single readings can be large; an effect the other way counts as inactive or inconclusive.

Test system: not listed separately
Assay: Primary fluorescence-based thiol-reactive (MSTI) qHTS assay for identification of artifact compounds. (AID 1845221); note: nearly all actives have a fitted effect of over 65% in size; note: potency is the fitted concentration of half-maximal effect
Conditions: MSTI thiol-reactivity probe, 1 h; series mostly up to 53.8 µM
Method in brief: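 Curve-fitted percent inhibition (4-parameter Hill) derived from fluorescence, Ex 525/Em 598 nm, scaled with Acetyl-MSTI and MSTI; 1 h incubation at room temperature.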

SMILES	Potency
C=CC1C(OC2OC(CO)C(O)C(O)C2O)OC=C(C(=O)OC)C1CC1CC(=O)CC(CCc2ccc(O)cc2)O1 (stereo not drawn)	inactive
CC[C@]1(O)CC2CN(CCc3c([nH]c4ccccc34)[C@@](C(=O)OC)(c3cc4c(cc3OC)N(C)[C@H]3[C@@](O)(C(=O)OC)[C@H](OC(C)=O)[C@]5(CC)C=CCN6CC[C@]43[C@@H]65)C2)C1 (stereo partly drawn)	inactive
C[C@H](NC(=O)CCc1nc2ccccc2c(=O)[nH]1)c1ccccc1	inactive
COc1cc2nc(N3CCCC3)nc(NCCCCCN3CCCC3)c2cc1OC	inactive
CC(C)=CC/C=C(\C)[C@H]1CC[C@]2(C)[C@@H]1[C@H](O)C[C@@H]1[C@@]3(C)CC[C@H](O)C(C)(C)[C@@H]3[C@@H](O[C@@H]3O[C@H](CO)[C@@H](O)[C@H](O)[C@H]3O)C[C@]12C	inactive
CC1CCC2C(C)(C)[C@@H](O)CC[C@]2(C)C12Cc1c(O)cc3c(c1O2)CN(C(CCC(=O)O)C(=O)O)C3=O (stereo partly drawn)	inactive
COC(=O)C[C@H]1[C@]2(C)C3=C(C)[C@H](c4ccoc4)C[C@H]3O[C@@H]2[C@H](OC(C)=O)C2[C@](C)(C(=O)OC)C=CC(=O)[C@@]21C (stereo partly drawn)	13 µM (active)
COc1cc2nc(N3CCC(N4CCCCC4)CC3)nc(NC3CCCCCC3)c2cc1OC	inactive
CC1=CC(=O)[C@H]2C(C)(C)CCC[C@]2(C)[C@@]1(O)CO	inactive
CC(C)C(NC(=O)c1ccc2ccccc2n1)C(=O)NC(CC(=O)O)C(=O)COc1c(F)cccc1F (stereo not drawn)	inactive
O=C(O)c1cc(I)ccc1NC(=O)[C@H](Cc1ccccc1)NCc1ccccc1	inactive

Test system: Nanoluciferase (engineered Oplophorus gracilirostris luciferase)
Assay: Primary Nanoluciferase (NLuc) qHTS assay for identification of artifact compounds. (AID 1845222)
Conditions: NLuc-conditioned medium, Nano-Glo luminescence, 5 min; series mostly up to 54.1 µM
Method in brief: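 Compounds are pinned into diluted (1:55) conditioned medium of NLuc-expressing S16 cells and held 15 min at room temperature protected from light. Nano-Glo substrate follows, and luminescence is read 5 min later.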

SMILES	Potency	activity, negative = inhibition
CCCNc1ccc2ncc(-c3ccc4[nH]ncc4c3)n2n1	inactive	–
Cc1cc(C)c(Nc2ccnc(Nc3ccc(C#N)cc3)n2)c(C)c1	inactive	–
CC(C)=CCC/C(C)=C/CO[C@@H]1O[C@H](CO)[C@@H](OC(=O)/C=C/c2ccc(O)cc2)[C@H](O[C@@H]2O[C@@H](C)[C@H](O)[C@@H](O)[C@H]2O)[C@H]1O	inactive	–
CC1(C)CC2C(C1)C(C)(O)C13CC1(COC3=O)C2O (stereo not drawn)	inactive	–
CC1=C(C)C(=O)OC(C(C)C2CCC3C4CC=C5CC(OC6OC(COC7OC(CO)C(O)C(O)C7O)C(O)C(O)C6O)CC(O)C5(C)C4CCC23C)C1 (stereo not drawn)	inactive	–
O=C(c1cccc(Cl)c1F)N1CCN(Cc2cccc(Nc3nccs3)n2)CC1	inactive	–
CC(=O)NCC(=O)N1C2CCC1c1cc(Nc3ncc(C(F)(F)F)c(NC4CCC4)n3)ccc12 (stereo not drawn)	inactive	–
Cc1nc(Nc2n[nH]c3c2CN(C(=O)NC(CN(C)C)c2ccccc2)C3(C)C)c2sccc2n1 (stereo not drawn)	inactive	–
COc1ccc([C@@H]2OC[C@H]3[C@@H]2CO[C@@H]3c2ccc(OC3OC(CO)C(O)C(O)C3O)c(OC)c2)cc1OC (stereo partly drawn)	inactive	–
CC1CC[C@]2(C(=O)O)CC[C@]3(C(=O)O)C(=CCC4[C@@]5(C)CC[C@H](OC6OC(C)C(O)C(OC7OC(CO)C(O)C(O)C7O)C6O)C(C)(C)C5CC[C@]43C)C2C1C (stereo partly drawn)	inactive	–
CC(=O)OC[C@]12[C@H](OC(C)=O)C(=O)[C@@H]3[C@@H](OC(C)=O)[C@@]14O[C@@]3(C)COC(=O)c1cccnc1[C@@H](C)[C@H](C)C(=O)O[C@@H]([C@H](O)[C@@H]2OC(C)=O)[C@]4(C)O	inactive	–
CC1=CC(=O)CC(C)(C)C1CCC(C)O[C@@H]1O[C@H](CO[C@@H]2OC[C@@H](O)[C@H](O)[C@H]2O)[C@@H](O)[C@H](O)[C@H]1O (stereo partly drawn)	inactive	–
CC(C)=CCC[C@](C)(O)[C@H]1CC[C@]2(C)[C@@H]1[C@H](O)CC1[C@@]3(C)CC[C@H](O)C(C)(C)[C@@H]3[C@@H](O[C@@H]3O[C@H](CO)[C@@H](O)[C@H](O)[C@H]3O[C@@H]3O[C@H](CO)[C@@H](O)[C@H](O)[C@H]3O)C[C@]12C (stereo partly drawn)	inactive	–
CCOc1cc(C(=O)N2CCC(N3CCN(C)CC3)CC2)ccc1Nc1ncc2c(n1)N(C1CCCC1)c1ccccc1C(=O)N2C	inactive	–
CC1(C)CCC2(C(=O)OC3OCC(O)C(O)C3O)CCC3(C)C(=CCC4C5(C)CC(O)C(OC6OC(COC7OCC(O)C(O)C7O)C(O)C(O)C6O)C(C)(C)C5CCC43C)C2C1 (stereo not drawn)	–	0.507% [at 11.6 µM] (inactive)
CC1=CC2C(CC1OC1OC(CO)C(O)C(O)C1O)C(C)CC(=O)C2C(C)C (stereo not drawn)	inactive	–
C[C@@H]1O[C@@H](O[C@H]2[C@H](O)[C@@H](O[C@@H]3O[C@H](CO)[C@@H](O)[C@H](O[C@@H]4O[C@H](CO)[C@@H](O)[C@H](O)[C@H]4O)[C@H]3O)[C@H](O[C@H]3CC[C@@]4(C)C(=CC[C@@H]5C4CC[C@@]4(C)C5C[C@@H]5OC6(CC[C@@](C)(CO[C@@H]7O[C@H](CO)[C@@H](O)[C@H](O)[C@H]7O)O6)[C@@H](C)[C@@H]54)C3)O[C@@H]2CO)[C@H](O)[C@H](O)[C@H]1OC1OC(CO)C(O)C(O)C1O (stereo partly drawn)	–	1.98% [at 11.6 µM] (inactive)
